Measured values reported in PubChem BioAssay (EPA / NIEHS).
Active and inactive are the calls of the source. How the source made its calls: active means hit-call score of the fitted dose curve at least 0.9, where 1 is the maximum; inactive means score below 0.9.

read-out: Interleukin 6 Receptor (IL6R), IL6R (gene 3570); assay: LTEA_HepaRG_IL6R: Life Technologies and Expression Analysis (LTEA) Assay for Interleukin 6 Receptor (IL6R) using HepaRG (AID 2283510); conditions: mRNA level, 48 h; actives raise or lower the signal;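 on AC50: TaqMan qRT-PCR signal normalized to ACTB GAPDH and POLR2A housekeeping genes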
Protocol: LTEA_HepaRG is a cell based, multiplexed-readout assay that uses HepaRG, a human liver cell line, with measurements taken at 48 hours after chemical dosing on a 96-well plate.LTEA_HepaRG_IL6R is one of 102 assay component(s) measured in the LTEA HepaRG cell culture assay. It is a marker of Inflammation.Data from the assay component LTEA_HepaRG_IL6R was analyzed into 1 endpoint. This assay endpoint, LTEA_HepaRG_IL6R, was analyzed with bidirectional fitting relative to DMSO as the negative control and baseline of activity. Using a type of inducible reporter, measures of mRNA induction for gain or loss-of-signal activity can be used to understand regulation of transcription factor activity. To generalize the intended target to other relatable targets, this assay endpoint is annotated to the cytokine receptor intended target family, where the subfamily is JAK-STAT cytokine receptor.
A total of 1060 chemcials from the ToxCast library were tested in eight-point concentration-response experiments. Cell culture and cytotoxicity assays were conducted at Thermo Fisher Scientific's Custom Services facility (Madison, WI). A single lot of human HepaRG cells (Thermo Fisher Scientific, Frederick, MD) was used for the cell culture experiments. 96-well format collagen type I coated plates of human HepaRG cells were prepared using established methods. Briefly, cryopreserved HepaRG cells were thawed, plated at a density of approximately 100,000 cells/well in HepaRG Thaw, Plate, and General Purpose media (HPRG770, Thermo Fisher Scientific), and incubated for 48 hours. 0.5% DMSO was selected as vehicle control to balance the requisite need of DMSO in HepaRG cultures to maintain differentiation (for example, baseline metabolism, proportions of hepatocytes vs. cholangiocytes), while enabling further hepatic receptor pathway activation (for example, PXR and CAR) in response to chemical exposure. 48 hours after plating, the culture medium was replaced with HepaRG Serum-Free Incudtion Media. Cells were exposed to each test chemical in duplicate and maintained in CO2 incubators for another 48 hours. Chemical plates were thawed to room temperature and 200x concentrations of treatment groups were prepared. 8-point conentration-reponse curves were made with the highest exposure at 100 uM, followed by half-log dilutions, all in 0.5% DMSO. Each test plate contained variouse controls, induction positive controls (1mM phenobarbital), cytotoxicity positive controls ([…] aflatoxin B1), vehicle controls (0.5% DMSO), and total lysis controls (0.5% DMSO). Cell morphology images were taken using an Essen IncuCyte FLR automated microscope, with six 96-well plates imaged in about 24 minutes. Images were captured and exported and JPEG files. Spent culture media was transfered to black-well plates for the LDH assay, and remaining media was sorted at -80 C for later use. Cells were treated with RLT buffer and frozen until shipped for gene expression analysis. Total RNA was isolated from the cell suspension in 75 uL of Buffer RLT (Qiagen, Germantown, MD 20874) by Quintiles/Expression Analysis (Durham, NC) using a custom isolation procedure. Total RNA from each plate well was transferred to a preamplification plate. Fluidigm's 96.96 Dynamic ArrayTM (Fluidigm, Amsterdam, the Netherlands) technology was used for gene expression analyses by quantitative reverse transcription polymerase chain reaction (qRT-PCR, performed by Quintiles/Expression Analysis, Durham, NC)89. Standard TaqManTM Assays (Applied Biosystems/ThermoFisher Scientific, Foster City, CA) were used to assess the expression of 93 genes selected based on their selectivity and sensitivity to important hepatic receptors known to be modulated by environmental chemicals; importance in human hepatocyte functionality; and hepatotoxicity. […]

SMILES	outcome	AC50
CC(O)CN(CCN(CC(C)O)CC(C)O)CC(C)O (stereo not given)	inactive	
O=C(O)c1cc(N=Nc2ccc(S(=O)(=O)Nc3ccccn3)cc2)ccc1O	inactive	
C1N2CN3CN1CN(C2)C3	inactive	
CC(C)(O)c1coc(S(=O)(=O)NC(=O)Nc2c3c(cc4c2CCC4)CCC3)c1	inactive	
O=c1n(CC2CO2)c(=O)n(CC2CO2)c(=O)n1CC1CO1 (stereo not given)	inactive	
CC[C@H]1OC(=O)[C@H](C)[C@@H](O[C@H]2C[C@@](C)(OC)[C@@H](O)[C@H](C)O2)[C@H](C)[C@@H](O[C@@H]2O[C@H](C)C[C@H](N(C)C)[C@H]2O)[C@](C)(O)C[C@@H](C)C(=O)[C@H](C)[C@@H](O)[C@]1(C)O	inactive	
CCN(C(=O)c1cc(C)cc(OC[C@H](C)Nc2ccncc2)c1)C(C)C	inactive	
O=C(CCCCCCCCc1cccnc1)N1CCC(C=C(c2ccccc2)c2ccccc2)CC1		89.3 µM (active)
O=C(O)c1cccc(Oc2ccccc2)c1	inactive	
CCCCCCc1ccc(O)cc1O	inactive	
Nc1nc2ncc(CNc3ccc(C(=O)N[C@@H](CCC(=O)O)C(=O)O)cc3)nc2c(=O)[nH]1	inactive	
CC(C)CC(C)(O)C#CC(C)(O)CC(C)C (stereo not given)	inactive	
COC(=O)c1ccccc1O	inactive	
O=C1CCC(N2C(=O)c3ccccc3C2=O)C(=O)N1 (stereo not given)	inactive	
CN(C)c1ccc(Cc2ccc(N(C)C)cc2)cc1	inactive	
Cc1c(-c2cccnc2)c2ccccc2n1CCCCC(=O)O	inactive	
O=C(O)CCN(C1(C(=O)NO)CCCC1)S(=O)(=O)c1ccc(Oc2ccc(F)cc2)cc1	inactive	
Cn1cnc([N+](=O)[O-])c1Sc1ncnc2nc[nH]c12	inactive	
Nc1ccc(Nc2ccccc2)cc1	inactive	
COCCOc1cc2cc(C(=O)NC3CCN(C(C)C)CC3)n(CC(=O)Nc3ccc(Cl)cn3)c2cn1		10.6 µM (active)

SMILES	outcome	AC50
CC1=CC(=O)CC(C)(C)C1	inactive	
CC(C)=CCCC(C)CCO (stereo not given)	inactive	
O=C1CCCCCN1	inactive	
CCOC(=O)c1ccc(C2CCC(NC[C@H](O)COc3ccc(O)c(NS(C)(=O)=O)c3)CC2)cc1 (stereo not given in full)	inactive	
Cn1c(=O)cc(Oc2ccc(F)cc2F)c2cnc(NCC(C)(C)O)nc21	inactive	
Cc1[nH]cnc1C[C@H]1CCc2c(C)c3ccccc3n2C1=O		79.3 µM (active)
NC(=O)NO	inactive	
O=c1[nH]c2ccc(S(=O)CCN3CCC(Cc4ccc(F)cc4)CC3)cc2o1 (stereo not given)	inactive	
C[C@](N)(Cc1ccc(O)c(O)c1)C(=O)O	inactive	
O=C(NS(=O)(=O)/C=C/c1ccccc1)c1ccc(F)cc1Cl	inactive	
CCOCCO	inactive	
O=P(OC(CCl)CCl)(OC(CCl)CCl)OC(CCl)CCl	inactive	
CC(C)=CCCC(C)=CC=O	inactive	
CCOCCOCCOCCO	inactive	
CC[C@H](C)C(=O)O[C@H]1C[C@@H](C)C=C2C=C[C@H](C)[C@H](CC[C@@H]3C[C@@H](O)CC(=O)O3)[C@H]21	inactive	
CCCC(=O)OCC	inactive	
COCCOCCOCCOC	inactive	
CCCN(C1CCN(C(=O)C2CCNCC2)CC1)[C@@H]1CCc2ccc(OC)cc2C1		50 µM (active)
O=C1OC(=O)C2C3C=CC(C3)C12 (stereo not given)	inactive	
C1=CCCC=CCCC=CCC1	inactive	
